Source: PubChem BioAssay AID624481 (The Scripps Research Institute Molecular Screening Center, 2012)
A number with no mark means an inactive call. Calls of active or inactive are those of the source. Cut-off read from the data, not from the text of the source: active = inhibition above about 50%; inactive = the rest.

Biological target: Prolyl endopeptidase-like (Mus musculus) (UniProt Q8C167)
Assay: purified PREPL inhibitors, PREPL inhibitor project, biochemical, gel-based competitive ABPP, fluorescence, HTS hits (AID 624481)
Details: at 20 µM, hits give high values

Prolyl endopeptidase-like (Mus musculus), sequence (Q8C167 whole entry, looked up): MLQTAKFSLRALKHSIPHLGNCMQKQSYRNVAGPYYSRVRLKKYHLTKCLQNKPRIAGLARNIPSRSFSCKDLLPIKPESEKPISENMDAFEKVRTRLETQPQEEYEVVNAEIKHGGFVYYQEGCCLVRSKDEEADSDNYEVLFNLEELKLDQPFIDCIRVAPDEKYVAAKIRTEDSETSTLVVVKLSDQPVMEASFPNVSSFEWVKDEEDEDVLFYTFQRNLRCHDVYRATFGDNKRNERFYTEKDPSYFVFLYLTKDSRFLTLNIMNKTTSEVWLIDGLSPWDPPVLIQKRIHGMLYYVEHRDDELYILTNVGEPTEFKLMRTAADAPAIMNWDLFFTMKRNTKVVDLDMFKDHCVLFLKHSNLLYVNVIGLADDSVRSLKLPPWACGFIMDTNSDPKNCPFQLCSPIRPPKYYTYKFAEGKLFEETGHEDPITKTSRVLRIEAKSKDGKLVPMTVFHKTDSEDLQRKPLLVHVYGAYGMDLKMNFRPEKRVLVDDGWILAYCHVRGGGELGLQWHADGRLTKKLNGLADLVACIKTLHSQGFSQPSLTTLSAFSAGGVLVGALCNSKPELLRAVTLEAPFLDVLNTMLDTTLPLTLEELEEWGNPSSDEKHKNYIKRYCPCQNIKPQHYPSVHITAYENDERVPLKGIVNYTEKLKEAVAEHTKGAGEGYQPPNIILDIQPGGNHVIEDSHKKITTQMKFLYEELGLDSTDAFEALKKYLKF

SMILES	inhibition
Nc1[nH]n2c(=O)c3c(nc2c1N=Nc1ccccc1)CCCC3	1%
Cc1ccc2nc(-c3ccccn3)c(NC3CCCC3)n2c1	-23%
CC1CC(C)CN(C(=O)c2ccc3c(c2NCCO)C(=O)c2ccccc2C3=O)C1 (centres undefined)	7%
COCCCNC(=O)/C(C#N)=C/c1c(N2CCN(c3ccc(OC)cc3)CC2)nc2c(C)cccn2c1=O	-39%
CN1CCN(c2ccc(NC(=O)COc3ccc4ccccc4c3)cc2)CC1	-21%
O=C(C1=C[C@@H](c2ccc(Br)cc2)C[C@@H](OCc2ccc(CO)cc2)O1)N1CCN(Cc2ccccc2)CC1	-99%
COc1ccc(N2CCN(c3cc(C)nc4ccc(OC)cc34)CC2)cc1	-69%
O=C(C1=C[C@@H](c2ccc(C(F)(F)F)cc2)C[C@@H](OCc2ccc(CO)cc2)O1)N1CCN(Cc2ccccc2)CC1	-76%
O=C(C1=C[C@@H](c2ccc(C(F)(F)F)cc2)C[C@@H](OCCCCO)O1)N1CCN(Cc2ccc3c(c2)OCO3)CC1	-20%
O=C(CSc1ccccc1F)Nc1ccc(N2CCOCC2)cc1	-55%
CCN(CC)c1ccc2cc(C(N)=O)c(=NNC(=O)c3ccncc3)oc2c1	-14%
Cc1ccccc1-c1ccc(Nc2ccc(N3CCOCC3)cc2)nn1	12%
COc1cccc(N=Nc2c(N)[nH]n3c(=O)c4c(nc23)CCCC4)c1	93% (active)
Nc1c(Cl)ncnc1NN=Cc1ccc2ccccc2n1	-48%
COc1ccc(NCc2nn(CC(=O)c3ccc(Br)cc3)c3[n+]2CCCCC3)cc1	-48%
CCn1c2ccccc2c2cc(CNCc3ccc(OC)cc3OC)ccc21	-93%
Cc1cccc(OCC(=O)Nc2ccc(N3CCN(C(=O)c4ccccc4)CC3)cc2)c1C	-8%
CN(C)CCc1cc2c(c3c1ccc1ccccc13)OCO2	-26%
Oc1c(CN2CCCC2)cc(COCc2ccccc2)c2cccnc12	-64%
Cc1cccc(C2CC(c3ccc(Cl)cc3)Nc3nc(N)nn32)c1 (centres undefined)	-60%
CC[C@@H](C)[C@@H]1CN([C@@H](C)CN2CCC[C@H]2CN2C(N)=NC[C@H]2C(C)C)C(=N)N1CCc1ccc(Cl)c(Cl)c1	-48%
COc1ccc(C(=O)c2coc3ccc(O)c(CN4CCCC4)c23)cc1	-31%
Nc1cc([N+](=O)[O-])cc2oc(-c3ccccc3)cc12	-25%
CCCCNc1c(-c2ccc(SC(C)CC)cc2)nc2cnccn12 (centres undefined)	-22%
c1ccc(-c2nc3ccccn3c2NC2CCCC2)nc1	-69%

SMILES	inhibition
CNC(=S)N1N=C(c2ccc(OC)cc2)CC1c1ccc(N(C)C)cc1 (centres undefined)	-55%
Nc1nn(-c2ccccc2)c(N)c1N=Nc1ccc2c(c1)OCO2	17%
C#CCOCCOCCOCCNc1nc(N2CCN(C(=O)[C@H](CCCCN)n3cc([C@@H](N)C(C)CC)nn3)CC2)nc(N2CCN(C(=O)[C@H](Cc3cc4ccccc4[nH]3)n3cc([C@@H](N)C(C)CC)nn3)CC2)n1 (some centres undefined)	-33%
CC(C)n1cnc2c(NCc3ccccc3)cc(OCC3CCN(C)CC3)cc21	-49%
COc1ccc(NCc2nc3ccccc3n2CCOc2ccc(C)cc2)cc1	-75%
c1ccc(N2CCN(c3nc(NCc4ccco4)c4ccccc4n3)CC2)cc1	94% (active)
CN(C)c1ccc(C(CNC(=O)c2ccc(-c3ccccc3)cc2)N2CCOCC2)cc1 (centres undefined)	-7%
CC(=O)N1CCN(c2ccc(NC(=O)COc3ccc(Cl)cc3Cl)cc2)CC1	-20%
Nc1[nH]n2c(=O)c3c(nc2c1N=Nc1ccc(Cl)cc1)CCCC3	-12%
CN1CCN(C(=O)C2=C[C@@H](c3ccc4c(c3)OCO4)C[C@@H](OCc3ccc(CO)cc3)O2)CC1	-46%
Clc1cccc(-c2ccc(C3Nc4cccc5cccc(c45)N3)o2)c1	100% (active)
C#CCOCCOCCOCCNc1nc(N2CCN(C(=O)CCCCCCCCCCNC(=O)[C@H](CCCCN)n3cc(C)nn3)CC2)nc(N2CCN(C(=O)CCCCCCCCCCNC(=O)[C@H](CCCN=C(N)N)n3cc(C[C@@H](C)CC)nn3)CC2)n1	-58%
Oc1c(CN2CCCCC2)cc(COCc2ccccc2)c2cccnc12	92% (active)
C[n+]1c(-c2ccccc2)sc(S)c1-c1ccccc1	-31%
CC(=O)n1cc([C@@H]2C=C(C(=O)N3CCN(C)CC3)O[C@H](OCc3ccc(CO)cc3)C2)c2ccccc21	-55%
Cc1ccn2c(Nc3ccc4c(c3)OCO4)c(-c3ccccn3)nc2c1	-41%
C[C@H](CO)N1C[C@H](C)[C@H](CN(C)Cc2ccccc2)Oc2c(NC(=O)Nc3ccc(F)cc3)cccc2C1=O	-56%
CN(C)c1ccc(NC(=O)Cn2cc3c(n2)CCCC3)cc1	-22%
COc1ccc2cc1Oc1ccc(cc1)C[C@H]1c3cc(c(OC)cc3CCN1C)Oc1c(OC)c(OC)cc3c1[C@H](C2)N(C)CC3	-30%
Oc1c(CN2CCOCC2)cc(COCc2ccccc2)c2cccnc12	-145%
CC(C)(C)Nc1nc(-c2ccccn2)nc2ccccc12	-31%
COc1ccc(N2CCN(CCC(O)c3ccc4ccccc4c3)CC2)cc1 (centres undefined)	-79%
C#CCOCCOCCOCCNc1nc(N2CCN(C(=O)C(Cc3ccc(O)cc3)n3cc(C(N)CC(C)C)nn3)CC2)nc(N2CCN(C(=O)C(Cc3cc4ccccc4[nH]3)n3cc(C(N)Cc4ccc(O)cc4)nn3)CC2)n1 (centres undefined)	-100%
C#CCOCCOCCOCCNc1nc(N2CCN(C(=O)[C@H](Cc3cc4ccccc4[nH]3)n3cc([C@@H](N)C(C)CC)nn3)CC2)nc(N2CCN(C(=O)[C@H](CCCCN)n3cc([C@@H](N)CC(C)C)nn3)CC2)n1 (some centres undefined)	-29%
O=c1cc(-c2ccc(O)c(O)c2)oc2cc(O[C@@H]3O[C@H](CO)[C@@H](O)[C@H](O)[C@H]3O)cc(O)c12	-12%

SMILES	inhibition
Cc1ccccc1C(=O)N1CCN(c2ccc(NC(=O)CSc3ccc(Cl)cc3)cc2)CC1	-27%
O=C1NC(Cc2c[nH]c3ccccc23)C(=O)N1Cc1ccc(CN2C(=O)NC(Cc3c[nH]c4ccccc34)C2=O)cc1 (centres undefined)	28%
COc1ccc(C(=O)c2coc3ccc(O)c(CN4CCCCC4)c23)cc1	-53%
O=C(C1=C[C@@H](c2ccc(Br)cc2)C[C@@H](OCc2ccc(CO)cc2)O1)N1CCOCC1	-26%
COc1cccc(C2CC(c3ccc(C)cc3)Nc3nc(N)nn32)c1 (centres undefined)	-27%
CC1(C)N=C(N)N=C(N)N1c1ccc(Oc2ccc(Cl)cc2)c(Cl)c1	-35%
CNCCC(Oc1ccc(C(F)(F)F)cc1)c1ccccc1 (centres undefined)	-58%
CCc1ccc(OCC(=O)Nc2ccc(N3CCN(C(=O)c4ccccc4)CC3)cc2)cc1	-73%
CN1CCN(c2ccc(NC(=O)COc3cccc4ccccc34)cc2)CC1	15%
COCCn1c(-c2ccc(Br)cc2)csc1=Nc1cccnc1	43%
CCOc1ccc2[nH]c3c(N4CCc5ccccc5C4)ncnc3c2c1	1%
Cc1noc(C)c1S(=O)(=O)Nc1ccc2c(c1)C(=O)N([C@H](C)CO)C[C@H](C)[C@@H](CN(C)C(=O)Nc1ccc(C(F)(F)F)cc1)O2	-1%
CC(=O)N1CCN(c2ccc(NCc3cccc4ccccc34)cc2)CC1	-26%
COc1ccc(N2CCN(C(=O)CN3C(=O)NC(C)(c4ccc5ccccc5c4)C3=O)CC2)cc1 (centres undefined)	-26%
CCCCCNc1nc(N2CCCC2)c2c(c1C#N)CCN(C)C2	-89%
Cc1ccc(-c2csc(=Nc3cccnc3)n2CCCn2ccnc2)cc1C	-52%
Cc1c(CN(C)C)c2c(n1Cc1ccccc1)C(=O)c1ccc(Br)cc1-2	-33%
CN(C)c1ccc(NC(=O)c2ccc(Cn3cc([N+](=O)[O-])cn3)cc2)cc1	-9%
CCCCCCCCCCCCCCCC[n+]1cccc(C(=O)N(CC)CC)c1	10%
C#CCOCCOCCOCCNc1nc(N2CCN(C(=O)[C@H](CCCCN)n3cc([C@@H](N)CC(C)C)nn3)CC2)nc(N2CCN(C(=O)[C@H](Cc3cc4ccccc4[nH]3)n3cc([C@@H](N)Cc4ccc(O)cc4)nn3)CC2)n1	-71%
CCN1/C(=C/c2ccc3ccc(C)cc3[n+]2CC)Sc2ccccc21	-19%
CCCCCCCCCCCCCCCC[N+](C)(C)CCN(Cc1ccc(OC)cc1)c1ncccn1	81% (active)
CCC(=O)N1CCN(c2ccc(NC(=O)COc3cccc(C)c3C)cc2)CC1	-49%
Cc1ccc(-c2csc(=Nc3cccnc3)n2CCCN2CCCC2=O)cc1C	-149%
